Data published in PubChem BioAssay (NCI).
Several values for one entry are separate records, joined by “and”; a condition that tells them apart may be missing. Equal values may be shown once. This is part of a sample that, as a whole, favours compounds with a hit. Of some 83,000 tested, about 20% had one in any assay.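 The endpoint reported here, percent growth, reads 100 for growth as untreated, 0 for no net growth and -100 for all cells dead.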 Activity calls are given as the source filed them. Rule for the calls: active = growth percent below 10; inactive = the rest.

Each compound was assayed on MDA-MB-468 breast (assay: NCI-60 one-dose screen, 48 h (100 = growth as untreated, 0 = no growth, -100 = all killed)). Settings: 10 µM unless noted.

| Compound | growth |
| --- | --- |
| O[N+]1=CC=CCC1=S.On1ccccc1=S.[Zn] | -75.8% (active) |
| CCCCCn1sc(=O)n(Cc2ccc(CNC(=O)OCc3ccc4c(Cl)cc(Cl)c(O)c4n3)cc2)c1=O | 59.8% (inactive) |
| O=c1cc(-c2cccnc2)oc2c1ccc1ccccc12 | 65% (inactive) |
| O=C1CCCN1C(O)CCN(Cc1ccccc1)Cc1ccc(Cl)cc1 (stereo not given) | 113% (inactive) |
| Clc1cccc(Cc2cn3cc(-c4ccccc4)nc3s2)c1 | 44.3% (inactive) |
| COc1ccc(/C=C2\CCCC3C2=Nc2ccccc2NC3c2ccc(OC)cc2)cc1 (stereo not given) | 43.6% (inactive) |
| O=C(CSc1nnc(-c2cccs2)n1-c1ccccc1)Nc1ccccc1 | 49.1% (inactive) |
| C=CCN(/C=C1/C(=O)O[C@H](COC)[C@@]2(C)C1=C(O)C(=O)C1=C2[C@H](OC(C)=O)C[C@]2(C)C(=O)CC[C@@H]12)CC=C | -32.2% (active) |
| COc1ccc(NC(=O)[C@H](C)N)cc1C(=O)Nc1cccc(-c2cc(=O)c3c(OC)c(OC)c(OC)cc3o2)c1 | 58.5% (inactive) |
| CCN1CCN(c2ccc(NC(=O)Nc3nc4ccc(-c5ccccc5OC)cc4s3)cc2)CC1 | -76.7% (active) |
| COc1ccc(C(=O)Nc2ncc(Cc3ccc(Cl)cc3)s2)cc1 | 24.6% (inactive) |
| CC(=O)NC(Cc1ccccc1)C(=O)Oc1ccc2ccccc2c1 (stereo not given) | 107% (inactive) and 119% (inactive) |
| COC(=O)c1ccc2c(c1)c1c(C)c3ccncc3c(C)c1n2C | 39.5% (inactive) |
| O=C(CSc1nccc(Nc2ccc(S(=O)(=O)Nc3ccccn3)cc2)n1)c1ccc(Cl)cc1 | 81.2% (inactive) |
| CC(=O)n1c2ccccc2c2ccccc21 | 105% (inactive) |
| Brc1ccc([I+]c2ccc(Br)cc2)cc1 | 21.6% (inactive) |
| O=C1CSC(=S)N1CCc1ccc(O)cc1 | 40.5% (inactive) |
| Cc1ccc(-c2nc(SCC(=O)c3ccc(C#N)cc3)[nH]c(=O)c2C#N)cc1 | 120% (inactive) |
| O=C1Nc2ccccc2/C1=C/c1cn(C(=O)c2c(Cl)cccc2Cl)c2ccccc12 | 32.7% (inactive) |
| CC(C)(Sc1cc(C(C)(C)C)c(O)c(C(C)(C)C)c1)Sc1cc(C(C)(C)C)c(OC(=O)CCCC(=O)O)c(C(C)(C)C)c1 | 43.5% (inactive) |

| Compound | growth |
| --- | --- |
| Cc1cnc(SCc2ccc(Cl)cc2Cl)nc1Nc1ccc(Cl)c(Cl)c1 | 101% (inactive) |
| COc1ccccc1/C=C/C(=O)CCC(=O)O | 124% (inactive) |
| CCCCCCC(C)CC1=C(O)c2ccccc2C(=O)C1=O (stereo not given) | 1.43% (active) |
| O=c1[nH]c(=O)[nH]c(=S)[nH]1 | 95.8% (inactive) |
| COc1cc(C(=O)/C=C/c2c(-c3cccs3)nc3ccccn23)cc(OC)c1OC | -30.4% (active) |
| CC[C@@]1(C(N)=O)CC2C=CC1C2 (stereo not given in full) | 103% (inactive) |
| COc1c(C(=O)/C=C/c2ccc(C)o2)c(O)cc2occc12 | 30.7% (inactive) |
| CCN(CC)c1ccc(/C=N/N=C(N)N)cc1 | 26% (inactive) |
| Cc1nc2ccccc2c(/C=C/c2ccc(Cl)cc2)c1C(=O)/C=C/c1ccc(C(F)(F)F)cc1 | -65.8% (active) |
| COc1ccc2c(c1)sc1nc(-c3ccccc3)c(-c3ccsc3)n12 | 32.5% (inactive) |
| CCOC(=O)C1=C(CCl)NC(=O)NC1c1ccc2c(c1)OCO2 (stereo not given) | -1.1% (active) |
| CC(=O)Cc1nsc(NC(=O)c2cc(-c3cc(Cl)ccc3Cl)oc2C)n1 | 100% (inactive) |
| COc1ccc(-c2cc(-c3cn(-c4cccc(Cl)c4)nc3-c3ccc(OC)cc3)[nH]c(=S)n2)cc1 | 39% (inactive) |
| CC1=CC(O)C2CC1C2(C)C (stereo not given) | 105% (inactive) and 100% (inactive) |
| CCCCCCCCCCCCSC1=C(Cl)C(=O)C(OC)=C(OC)C1=O | 20.9% (inactive) |
| O=C(OCCCCOC(=O)n1cnc2ccccc21)n1cnc2ccccc21 | 112% (inactive) |
| C=CCOc1ccc2c(c1)CC[C@@H]1[C@@H]2CC[C@]2(C)C(=O)/C(=N/O)C[C@@H]12 | 60.8% (inactive) |
| O=C(CN1CCN(c2cc3c(cc2F)c(=O)c(C(=O)O)cn3C2CC2)CC1)Nc1ccc(Cl)cc1 | 86% (inactive) and 91.1% (inactive) |
| CNC(=O)c1cccc2cc(Oc3ccnc4cc(OCC5(N)CC5)c(OC)cc34)ccc12 | 74.6% (inactive) |
| Nc1c(C(=O)c2ccc(Cl)s2)sc2nc3c(cc12)CCCC3 | 69.1% (inactive) |
